HepG2 tox = qHTS for Inhibitors of TGF-b: Cytotox Counterscreen | HepG2 CAGA-GFP viability, ATP luminescence, 18 h | Potency, µM (top dose mostly 46.1 µM), inactives show top-dose activity change, negative = cytotoxicity, hits mostly cytotoxic | 0.76% of 410,000 active | AID 588856, 2011
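CellTiter-Glo luminescence gave cytotoxicity after 18 hours at 37 degrees C. The cells were HepG2 CAGA-GFP in 1% FBS DMEM, stimulated with 500 pg/mL TGF-beta after compound addition. %Activity was normalised to no-cell wells (complete cell-killing) and DMSO (no toxicity), and curves were fitted and classified.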
DT40 TDP1 no CPT = qHTS for Inhibitors of human tyrosyl-DNA phosphodiesterase 1 (TDP1): qHTS in cells in absence of CPT; DT40 Tdp1-/- hTDP1 cells, no CPT, ATP luminescence, 48 h; Potency, µM (highest dose often 46.2 µM), for inactives: top-dose activity change, negative = growth inhibition, most hits filed as inhibitors; 15% of 420,000 active; AID 686978, 2013; note: % is set by controls: 0 for no effect and ±100 for the full control effect; nearly all actives have a fitted effect of over 55% in size
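Camptothecin absent (DMSO only). Human TDP1-complemented DT40 knockout cells, 400 cells/well, 37 °C for minimum 48 hr; ATP measured via CellTiter-Glo, 30 min dark incubation, luminescence.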
HT1080NT lethal = qHTS for induction of synthetic lethality in tumor cells producing 2HG: qHTS for the HT-1080-NT fibrosarcoma cell line | 1.6% of 360,000 active | Potency, µM (highest dose often 46.1 µM), without a hit: at the highest dose activity, negative = less viability, most hits filed as cytotoxic | HT-1080-NT fibrosarcoma viability, CellTiter-Glo ATP luminescence, 48 h;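 note: NT is the 2HG producing partner of a matched IDH1 knockdown line; 0% = DMSO-treated cells and -100% = media-only wells without cells; nearly all actives have a fitted effect of over 55% in size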
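HT-1080-NT; 750 cells/well; 5% FBS RPMI; 48 h compound, 37 degrees C; CellTiter-Glo luminescence; curve fitting and curve-class assignment.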
TDP1 cell CPT = qHTS for Inhibitors of human tyrosyl-DNA phosphodiesterase 1 (TDP1): qHTS in cells in presence of CPT; 12% of 420,000 active; Potency, µM (highest dose often 46.2 µM), for the others: at the highest dose activity change, negative = growth inhibition, actives largely listed as inhibitors; chicken DT40 Tdp1-/-;hTDP1 cells + 20 nM CPT, ATP luminescence, 48 h; note: % is set by controls: 0 for no effect and ±100 for the full control effect; nearly all actives have a fitted effect of over 55% in size
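Chicken DT40 Tdp1-/- cells stably complemented with human TDP1 were seeded at 400 cells/well in medium containing 20 nM camptothecin, exposed to pin-transferred compounds, and grown at 37 °C for at least 48 hr. Viability was read as ATP luminescence.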
TGFb SMAD3 inh = qHTS for Inhibitors of TGF-b. 1.2% of 410,000 active. Potency, µM (titrated, usually from 46.1 µM), for the others: at the highest dose activity, negative = inhibition, most hits filed as inhibitors. HepG2 CAGA-GFP TGF-b/SMAD3 reporter, GFP fluorescence, 18 h; TGF-beta stimulated, 500 pg/mL final; note: % is set by controls: 0 for no effect and ±100 for the full control effect; nearly all actives have a fitted effect of over 65% in size
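Inhibition was scored as loss of TGF-beta-induced (500 pg/mL final, 18 hours, 37 degrees C) GFP in HEPG2 cells carrying a CAGA-GFP reporter, in DMEM with 1% FBS. Well GFP was summed per cell; Activity was normalised to unstimulated and stimulated DMSO wells, then concentration-response fitting.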
HT1080 IDH1KD tx = qHTS for induction of synthetic lethality in tumor cells producing 2HG: qHTS for the HT-1080-IDH1KD cell line; HT-1080 IDH1 knockdown viability, ATP luminescence, 48 h; Potency, µM (top dose mostly 46.1 µM), inactives show at the top dose activity, negative = toxicity, usual class: cytotoxic; 2% of 360,000 active;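 note: 0% = DMSO wells and -100% = cell-free medium wells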
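Using the IDH1-knockdown HT-1080 line run in the same batch and compound series as the NT line, viability after 48 h at 37 °C was determined by CellTiter-Glo luminescence and expressed as % activity.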
* marks the source's active call; other numbers are inactive results; ? = inconclusive; · = not tested or not shown. Hits are enriched below; roughly 17% of the tested compounds scored in any of these assays. Calls come from the whole dose curve; as a rule, active = well fitted curve in the direction sought with a large enough effect; inconclusive = small, poorly fitted or top-dose-only effect, or another doubt; inactive = no such curve, though single readings can be large; an effect the other way counts as inactive or inconclusive. Potency is the fitted concentration of half-maximal effect.

SMILES | HepG2 tox | DT40 TDP1 no CPT | HT1080NT lethal | TDP1 cell CPT | TGFb SMAD3 inh | HT1080 IDH1KD tx
CCN(c1ccc(Cl)cc1)S(=O)(=O)c1nnc(NC(=O)c2ccccc2C)s1 | -37% | 15µM* | · | 16µM* | -16% | ·
CCn1cc(S(=O)(=O)c2ccc(OC)cc2)c(=O)c2cc(F)c(N3CCC(C)CC3)cc21 | -18% | 26µM* | · | ? | ? | ·
C=CCNC(=S)NNC(=O)COc1ccc2cc(Br)ccc2c1 | -15% | 8.2µM* | -8% | ? | -11% | -19%
COc1ccccc1C(=O)NCCC(=O)N1CCN(c2ccccc2Cl)CC1 | -52% | ? | 2% | ? | 4% | -3%
S=C(Nc1ccccc1)NC1CCN(Cc2ccccc2)CC1 | -2% | ? | -6% | -19% | -1% | -7%
O=C(Cc1cccc2ccccc12)NCC(=O)N1CCN(CC(=O)Nc2ccc(F)cc2)CC1 | -20% | 18µM* | -15% | ? | -11% | -8%
COc1ccc(-c2nnc(SCC(=O)OC3CCCCC3)o2)cc1OC | -26% | -2% | 2% | -9% | -15% | -1%
CC(Oc1ccc2c(c1)oc(=O)c1ccccc12)C(=O)NC(Cc1c[nH]c2ccc(O)cc12)C(=O)O (stereo unspecified) | 5% | -8% | 8% | 17% | 10% | 4%
COc1ccccc1-c1cc(C(F)(F)F)nc(S(=O)(=O)CCCC(=O)Nc2cc(C)on2)n1 | -35% | 1µM* | 9.2µM* | 0.92µM* | -6% | 4.1µM*
Cc1cc(C)c(S(=O)(=O)NCCc2cc3c(C)ccc(C)c3[nH]c2=O)c(C)c1 | -3% | 3.7µM* | · | 7.3µM* | 8% | ·
COc1c(C=O)c2c(c(OC)c1OC)-c1ccc(OC)c(=O)cc1C(NC(C)=O)CC2 (stereo unspecified) | -6% | 0.015µM* | 0.0052µM* | 0.0082µM* | ? | ?
O=C(COC(=O)c1c(F)cccc1F)Nc1cccc(S(=O)(=O)N2CCCCC2)c1 | -1% | ? | 0% | -23% | -1% | 3%
COc1cc2c(cc1OC)[C@@H](NC(=O)CCc1ccccc1)[C@H](OCc1ccccc1)C2 | -36% | ? | 0% | 10µM* | -17% | -12%
O=C(CN1CCN(C(=O)N2CCOCC2)CC1)Nc1cc(Cl)ccc1Cl | -2% | 13µM* | -7% | ? | 11% | -1%
N#CC(CC(=O)OCc1ccccc1)NC(=O)OCc1ccccc1 (stereo unspecified) | -27% | -22% | 8% | ? | 2% | 4%
Cc1ccc(/C=N/Nc2nc(C)cc(C)n2)cc1 | 5% | ? | 4% | 16% | 2% | 5%
CCC(C)(C)n1nnnc1C(C(C)C)N(CCN1CCOCC1)Cc1cc2cccc(C)c2[nH]c1=O (stereo unspecified) | -10% | -25% | -1% | 18µM* | -12% | ?
COc1ccc(C(=O)N2CCN(c3ccccc3)CC2)cc1S(=O)(=O)N1CCCC1 | -44% | -25% | 1% | -27% | -15% | 19%
CC(C)(C)OC(=O)C[C@H]1C/C=C\C[C@H](CC(=O)NCCO)C(=O)N[C@@H](c2ccccc2)COC1=O | 0% | -15% | 8% | -15% | 11% | 13%
Cc1cccc(N2C(=O)C(O)=C(C(=O)c3cccs3)C2c2ccc(Cl)cc2)n1 (stereo unspecified) | 2% | ? | -4% | 0% | -16% | 1%
CCOC(=O)c1c(NC(=O)Nc2ccc(C)cc2)sc2c1CCN(C)C2 | -18% | -23% | -7% | -5% | 6% | 19%
COc1ccc(C(=O)/C=C/c2ccsc2)cc1CSCC(=O)O | -23% | 12µM* | -8% | 9.2µM* | 0% | -2%
COc1ccc(-c2cc(C(F)(F)F)nc(S(=O)(=O)CCCC(=O)Nc3cc(C)on3)n2)cc1OC | -109% | 1.2µM* | 16µM* | 0.73µM* | ? | 21µM*
CCN(Cc1ccccc1)S(=O)(=O)c1ccc(C(=O)N(CCCN(C)C)c2nc3c(C)c(C)ccc3s2)cc1 | -102% | 16µM* | ? | ? | ? | 18µM*
CCCNC(=O)C1(C)CCCN(Cc2cccs2)C1 (stereo unspecified) | 5% | -14% | 5% | -3% | 18% | 0%
SMILES | HepG2 tox | DT40 TDP1 no CPT | HT1080NT lethal | TDP1 cell CPT | TGFb SMAD3 inh | HT1080 IDH1KD tx
CCOC(=O)c1sc(NC(=O)c2ccccc2)cc1C | -58% | ? | -16% | ? | -14% | -19%
COc1ccc(/C=N/NC(=O)C2CCN(c3ncc(C(F)(F)F)cc3Cl)CC2)cc1 | 1% | ? | -1% | -7% | ? | -5%
COC(=O)c1cc(NC(=O)c2cccc(F)c2)cc(C(=O)OC)c1 | -10% | ? | 1% | 9% | -2% | -1%
CCN=C1S/C(=C\c2ccc(O)c(OCC)c2)C(=O)N1CC | -50% | 21µM* | -18% | 26µM* | -15% | -24%
CCC(C)(C)C1CCC2(CC1)NC(=O)N(CC(=O)NCCc1ccc(OC)c(OC)c1)C2=O (stereo unspecified) | -19% | 12µM* | -8% | ? | ? | -16%
COc1cc(=O)n2c(c1C(=O)N(C)Cc1nonc1C)CCN(C(=O)c1cc(C)ccc1C)CC2 | · | -4% | · | 6% | · | ·
COc1ccc(CN2CCN(Cc3c[nH]c4ccccc34)CC2)cc1 | -28% | 13µM* | -11% | 6.5µM* | 3% | -17%
CCCC(=O)NC(c1ccc(C)cc1)c1ccc2cccnc2c1O (stereo unspecified) | -18% | 1.2µM* | ? | 2.3µM* | ? | ?
CC1CN(C(=S)Nc2ccccc2)C(C)CN1C=O (stereo unspecified) | 0% | -17% | 3% | -17% | 0% | 10%
Cn1c(CC(=O)Nc2ccccc2Cl)nnc1SCC(=O)Nc1nncs1 | -18% | -15% | -1% | -26% | -4% | -3%
COc1ccccc1-c1sc2cc3c(cc2c1-c1ccc(OCCN2CCCCC2)cc1)OCO3 | 10µM* | 12µM* | ? | 16µM* | ? | ?

Screening data as filed in PubChem.
